Results published in PubChem BioAssay AID1159580 (chemical genetic matrix, 2015).
The campaign covered roughly 5,500 compounds. About 2,000 (36%) were called active. Another 18% or so got no clear call; they are omitted. Rule as the data show it: active = normalized growth mostly below about 0.91 (no sharp cut-off); inconclusive = no clear call, values can overlap the other calls; inactive = mostly above about 0.92. The list shows a part of the results.

Experiment: chemical genetic growth profiling, strain panel (AID 1159580);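 also: tested at 20 µM; growth read once vehicle control cultures reached saturation at 30 °C; 1 = growth at the plate median or of vehicle wells; lower values mean less growth of the strain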
Details: growth OD

Measured: normalized growth

CCc1ccccc1NC(C)=O
inactive: S. cerevisiae deletion strains, locus YAL013W, strain DEP1, stronger effect = lower value 1.04 | S. cerevisiae deletion strains, locus YBR229C, strain ROT2, stronger effect = lower value 1 | S. cerevisiae deletion strains, locus YDL101C, strain DUN1, stronger effect = lower value 1.01 | S. cerevisiae deletion strains, locus YDR150W, strain NUM1, stronger effect = lower value 1.01 | S. cerevisiae deletion strains, locus YEL061C, strain CIN8, stronger effect = lower value 1.02 | S. cerevisiae deletion strains, locus YGR078C, strain PAC10, stronger effect = lower value 1 | S. cerevisiae deletion strains, locus YHR030C, strain SLT2, stronger effect = lower value 1.08 | S. cerevisiae deletion strains, locus YHR087W, strain rtc3, stronger effect = lower value 1.01 | S. cerevisiae deletion strains, locus YJL187C, strain SWE1, stronger effect = lower value 1 | S. cerevisiae deletion strains, locus YJR043C, strain POL32, stronger effect = lower value 0.995 | S. cerevisiae deletion strains, locus YJR075W, strain HOC1, stronger effect = lower value 0.997 | S. cerevisiae deletion strains, locus YLR039C, strain RIC1, stronger effect = lower value 0.992 | S. cerevisiae deletion strains, locus YLR058C, strain SHM2 (second series), stronger effect = lower value 0.997 | S. cerevisiae deletion strains, locus YLR085C, strain ARP6, stronger effect = lower value 1.01 | S. cerevisiae deletion strains, locus YLR262C, strain YPT6, stronger effect = lower value 1.06 | S. cerevisiae deletion strains, locus YML094W, strain GIM5, stronger effect = lower value 1.03 | S. cerevisiae deletion strains, locus YMR219W, strain ESC1, stronger effect = lower value 1.01 | S. cerevisiae deletion strains, locus YMR263W, strain SAP30, stronger effect = lower value 0.998 | S. cerevisiae deletion strains, locus YMR307W, strain GAS1, stronger effect = lower value 0.972 | S. cerevisiae deletion strains, locus YNL153C, strain GIM3, stronger effect = lower value 1.01 | S. cerevisiae deletion strains, locus YNL298W, strain CLA4 (second series), stronger effect = lower value 1.03 | S. cerevisiae deletion strains, locus YNL322C, strain KRE1, stronger effect = lower value 0.993 | S. cerevisiae deletion strains, locus YNR030W, strain Alg12, stronger effect = lower value 1.03 | S. cerevisiae deletion strains, locus YPL055C, strain LGE1, stronger effect = lower value 0.901 | S. cerevisiae deletion strains, locus YPL241C, strain CIN2, stronger effect = lower value 1.01 | S. cerevisiae deletion strains, locus YPR135W, strain CTF4, stronger effect = lower value 1.24 | S. cerevisiae strains, strain wild type, stronger effect = lower value 0.985
